Experimental data published in PubChem BioAssay AID485297 (National Center for Advancing Translational Sciences (NCATS), 2010).
The whole screen tested about 320,000 compounds, of which about 9,100 (2.8%) were called active. Another 3% or so got no clear call; they are omitted. The list comes from a sample in which actives are over-represented; it also holds similar structures and randomly drawn compounds. Unmarked numbers belong to inactive results. Calls come from the whole dose curve; as a rule, active = well fitted activation curve with a large enough effect; inconclusive = small, poorly fitted or top-dose-only effect; inactive = no such curve, though single readings can be large or run the other way.

Assay: qHTS Assay for Rab9 Promoter Activators; note: nearly all actives have a fitted effect of over 60% in size; for activation, negative = inhibition: % of control where 0% means no effect
Details: Huh7 Rab9 promoter-luciferase reporter, luminescence, 24 h; series mostly up to 9.22 µM; activation, negative = inhibition: at the top concentration
In short: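 Steps: seed 1500 Huh7 Rab9-luc cells per well, rest 2 h at 37 °C; add compound in DMSO; incubate 24 h; add luciferase reagent, 10 min ambient; read luminescence.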
Potency is the fitted concentration of half-maximal effect.

Row | Structure (SMILES) | activation, negative = inhibition | Potency
1 | CCC(C)N(C(=O)CSc1ncnc2c1cnn2-c1ccccc1)C1CCS(=O)(=O)C1 (configuration not stated) | -2.26% | –
2 | CCCCN(Cc1ccccc1)C(=O)C1CCN(Cc2sccc2C)CC1 | -0.806% | –
3 | O=C(Nc1cccc(S(=O)(=O)N2CCCCC2)c1)c1ccc2c(c1)OCO2 | -5.6% | –
4 | Nc1nonc1C(=O)NCCc1ccccc1 | -3.41% | –
5 | CC(NCC(=O)Nc1ccccc1C(=O)NC1CC1)c1ccccc1Cl (configuration not stated) | -1.93% | –
6 | CCCc1nnc(NC(=O)c2cc(OC)cc(OC)c2)s1 | 4.08% | –
7 | CCN(CC(=O)Nc1ccc(OC)cc1)C(=O)c1ccc(=O)n(Cc2ccccc2)n1 | 1.5% | –
8 | O=C(NCCC1=CCCCC1)C1CCN(Cc2cnn(-c3ccccc3)c2-n2cccc2)CC1 | -1.15% | –
9 | COCCCNC(=O)COc1cc(C)c(Cl)c(C)c1 | -1.29% | –
10 | CCCCN(C(=O)c1nn(C)c(=O)c2ccccc12)c1c(N)n(CCC)c(=O)[nH]c1=O | -1.21% | –
11 | CCN(CC(=O)Nc1ccccc1C(=O)NC1CC1)Cc1cccs1 | 3.29% | –
12 | Cc1[nH]c2ccccc2c1C(=O)C(C)Sc1nnc(C2CC2)o1 (configuration not stated) | -3.47% | –
13 | O=C(NCc1cccnc1)c1cccc(-c2cc3ccccc3oc2=O)c1 | -2.68% [at 1.84 µM] | –
14 | O=S(=O)([N-]c1nc2ccccc2nc1-[n+]1ccc(Cc2ccccc2)cc1)c1ccc(Br)s1 | -2.42% | –
15 | COC(=O)CNS(=O)(=O)c1ccc(OC)cc1 | -1.55% | –
16 | COc1ccc(OC)c(NC(=O)c2cnn(-c3ccccc3Cl)c2NC(=O)c2ccco2)c1 | 3.75% | –
17 | CC(C)(C)C1C/C(=C/c2ccco2)C(=O)/C(=C/c2ccco2)C1 (configuration not stated) | -4.64% | –
18 | CC(NC(=O)Nc1ccc2c(c1)OCO2)c1ccncc1 (configuration not stated) | -3.45% | –
19 | N#Cc1ccc(CSc2nnc3ccccn23)cc1 | -32.1% | –
20 | COc1ccccc1-c1cc(C(=O)NCCCn2ccnc2)no1 | 2.26% | –
21 | CC1CCN(C(=O)c2ccccc2NC(=O)Cc2ccccc2)CC1 | -2.62% | –
22 | Cc1nn(-c2ccc([N+](=O)[O-])cc2)c(N)c1-c1ccccc1 | – | 1.26 µM (active)
23 | N/C(=N\OC(=O)c1cc(-c2ccccc2)nc2ccccc12)c1ccncc1 | -0.274% | –
24 | CCOc1ccc(C(=O)Nc2ccc(S(=O)(=O)Nc3cc(C)on3)cc2)cc1 | 0.575% | –
25 | CCN(CC)c1ccc(NC(=O)CN2C(=O)NC3(CCc4ccccc43)C2=O)cc1 (configuration not stated) | -1.25% | –
26 | Cc1ccc(OCc2nc3ccccc3n2C)cc1 | – | 1.78 µM (active)

Row | Structure (SMILES) | activation, negative = inhibition | Potency
27 | Cc1ccc(S(=O)(=O)Cc2cc(-c3ccc(Cl)cc3)no2)cc1 | -2.55% | –
28 | CCc1nc(Nc2ccc(NC(C)=O)cc2)c2oc3ccccc3c2n1 | 11.8% | –
29 | O=C(NCC(=O)N1CCN(c2ccccc2F)CC1)c1cccs1 | 29.4% | –
30 | CCN(CC(=O)Nc1c(F)cccc1F)C(=O)c1ccc(-c2ccccc2)cc1 | 6.76% | –
31 | Cc1ccc(S(=O)(=O)N2CCCCC2)cc1C(=O)N1CCN(CCO)CC1 | -5.51% | –
32 | Nc1c(N(Cc2ccco2)C(=O)c2cccc(F)c2)c(=O)[nH]c(=O)n1Cc1ccccc1 | -7.02% | –
33 | COC(=O)Cc1ccc(OC(=O)C2CCN(S(=O)(=O)c3ccc(OC)c(OC)c3)CC2)cc1 | -2.26% | –
34 | O=[N+]([O-])c1ccc2nc(-c3ccccn3)[nH]c2c1 | – | 2.51 µM (active)
35 | CC(=O)Nc1cccc(-c2cnc3ccccc3n2)c1 | – | 3.98 µM (active)
36 | COc1ccc(NC(=O)CSc2nnc(C3CC3)n2C)cc1S(=O)(=O)N1CCCCC1 | -1.73% | –
37 | CCCCNC(=O)OCCSCCS(=O)(=O)c1ccc(Cl)cc1 | 1.89% | –
38 | Cc1cc2nc(SCCN3CCOCC3)[nH]c2cc1C | – | 3.55 µM (active)
39 | CCN(CC(=O)Nc1c(F)cccc1F)C(=O)c1ccc(-c2ccc(C(C)=O)cc2)o1 | -4.82% | –
40 | CCCCn1nc(C(=O)Nc2cccc(C(=O)NC3CC3)c2)c2ccccc2c1=O | 1.93% | –
41 | CCCc1cc(-c2nc(-c3ccc(C)cc3)cs2)ccn1 | -0.323% | –
42 | CC(=O)Nc1ccc(S(=O)(=O)NC(C)C(=O)OCCOc2ccc(F)cc2)cc1 (configuration not stated) | -2.89% | –
43 | O=S(=O)(NC1CC1)c1ccc(Cl)cc1 | 1.98% | –
44 | O=C(CCNC(=O)c1ccc([N+](=O)[O-])cc1)NC1CCCCC1 | -5.22% | –
45 | COc1cccc(-c2ccc3c(c2)S(=O)(=O)c2cccc(C(=O)O)c2C3=O)c1OC | -4.96% | –
46 | CCCSC(=S)NC1CCS(=O)(=O)C1 (configuration not stated) | -23.7% | –
47 | O=C(Nc1ccc(Cl)cn1)c1ccc2c(c1)OCCO2 | – | 0.562 µM (active)
48 | O=C(CNC(=O)c1ccc(F)cc1)c1ccccc1 | – | 0.794 µM (active)
49 | COc1cc(C(=O)Nc2ncccc2C)ccc1OCC(=O)N1CCOCC1 | 2.4% | –
50 | O=C(Nc1nc(-c2ccc(-c3ccccc3)cc2)cs1)c1cnccn1 | 15% | –
51 | N#CC(=C1CCCC1)c1nc(-c2ccc(Cl)cc2)cs1 | – | 3.16 µM (active)
52 | NC(=O)Cc1ccc2sc(-c3ccccc3)nc2c1 | – | 3.55 µM (active)
